This note sets out measurements from ChEMBL document CHEMBL1961873, “Compounds: GSK PKIS; Assays: Nanosyn kinase panel” (2012).

Assay [1] has as its target Sphingosine kinase 1 (Homo sapiens) (UniProt Q9NYA1). The settings on record: at 1 µM.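 Also: mean SPHK1 inhibition value reported from the GSK PKIS kinase panel screen.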
The target of assay [2] is T1, Sphingosine kinase 2 (Homo sapiens) (UniProt Q9NRA0).
T1 sequence (whole entry): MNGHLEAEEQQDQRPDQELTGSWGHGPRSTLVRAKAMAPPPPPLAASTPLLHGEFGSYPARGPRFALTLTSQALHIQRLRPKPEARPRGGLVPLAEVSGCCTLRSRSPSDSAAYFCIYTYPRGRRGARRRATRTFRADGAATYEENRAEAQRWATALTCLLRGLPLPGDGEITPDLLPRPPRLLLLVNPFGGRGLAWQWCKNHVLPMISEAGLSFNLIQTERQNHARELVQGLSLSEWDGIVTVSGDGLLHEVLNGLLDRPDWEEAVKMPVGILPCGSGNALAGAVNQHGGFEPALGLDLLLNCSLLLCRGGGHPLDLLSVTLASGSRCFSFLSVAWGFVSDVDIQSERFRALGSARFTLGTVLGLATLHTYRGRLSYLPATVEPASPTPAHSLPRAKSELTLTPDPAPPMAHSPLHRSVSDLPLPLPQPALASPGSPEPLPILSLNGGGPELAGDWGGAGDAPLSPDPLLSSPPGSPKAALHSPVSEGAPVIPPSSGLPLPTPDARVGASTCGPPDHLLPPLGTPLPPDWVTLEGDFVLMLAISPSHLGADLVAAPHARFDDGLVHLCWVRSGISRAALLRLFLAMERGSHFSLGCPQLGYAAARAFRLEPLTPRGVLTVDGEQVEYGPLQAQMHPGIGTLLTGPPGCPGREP
The settings on record: at 0.1 µM.

For assay [3], the target named is T1, Sphingosine kinase 2 (Homo sapiens). Particulars: at 1 µM.
Assay [4] deals with Casein kinase II subunit alpha (Homo sapiens) (UniProt P68400). The settings on record: at 0.1 µM.
Chain of Casein kinase II subunit alpha (Homo sapiens) (P68400 whole entry, looked up): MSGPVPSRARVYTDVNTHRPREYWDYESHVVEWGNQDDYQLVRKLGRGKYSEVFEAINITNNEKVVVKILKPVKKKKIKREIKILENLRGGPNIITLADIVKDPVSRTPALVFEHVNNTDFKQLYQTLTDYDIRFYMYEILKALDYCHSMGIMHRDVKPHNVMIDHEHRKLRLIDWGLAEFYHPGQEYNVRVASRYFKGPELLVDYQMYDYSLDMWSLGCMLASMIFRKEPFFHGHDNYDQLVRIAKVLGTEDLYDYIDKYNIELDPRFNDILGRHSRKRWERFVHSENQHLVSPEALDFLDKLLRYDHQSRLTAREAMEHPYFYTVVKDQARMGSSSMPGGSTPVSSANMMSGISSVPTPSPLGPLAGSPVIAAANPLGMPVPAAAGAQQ
The target is the same in assay [5]. Particulars: at 1 µM.
In assay [6] the target is T2, Inhibitor of nuclear factor kappa-B kinase subunit alpha (Homo sapiens) (UniProt O15111).
T2 sequence (whole entry): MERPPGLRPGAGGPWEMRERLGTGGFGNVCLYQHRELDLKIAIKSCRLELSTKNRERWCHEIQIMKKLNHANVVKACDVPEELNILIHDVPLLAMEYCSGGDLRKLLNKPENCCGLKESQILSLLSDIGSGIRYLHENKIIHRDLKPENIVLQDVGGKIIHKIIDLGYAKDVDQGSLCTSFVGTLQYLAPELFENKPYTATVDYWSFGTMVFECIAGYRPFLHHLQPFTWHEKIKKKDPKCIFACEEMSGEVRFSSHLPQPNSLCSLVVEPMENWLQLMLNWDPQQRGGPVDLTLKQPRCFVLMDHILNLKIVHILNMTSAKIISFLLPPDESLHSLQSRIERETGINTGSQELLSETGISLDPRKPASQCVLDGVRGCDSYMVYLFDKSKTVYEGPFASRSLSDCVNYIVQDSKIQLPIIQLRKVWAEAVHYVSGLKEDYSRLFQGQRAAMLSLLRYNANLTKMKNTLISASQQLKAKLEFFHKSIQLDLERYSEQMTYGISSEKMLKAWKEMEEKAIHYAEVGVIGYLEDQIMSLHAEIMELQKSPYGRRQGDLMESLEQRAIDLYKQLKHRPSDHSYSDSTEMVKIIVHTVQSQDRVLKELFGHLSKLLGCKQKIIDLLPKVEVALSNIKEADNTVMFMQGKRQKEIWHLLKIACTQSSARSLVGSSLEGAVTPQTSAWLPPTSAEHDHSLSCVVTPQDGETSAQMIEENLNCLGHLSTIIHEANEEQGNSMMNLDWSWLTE
The settings on record: at 0.1 µM.

The target in assay [7] is T2, Inhibitor of nuclear factor kappa-B kinase subunit alpha (Homo sapiens). Particulars: at 1 µM.
For assay [8], the target named is T3, Inhibitor of nuclear factor kappa-B kinase subunit beta (Homo sapiens) (UniProt O14920).
T3 sequence (whole entry): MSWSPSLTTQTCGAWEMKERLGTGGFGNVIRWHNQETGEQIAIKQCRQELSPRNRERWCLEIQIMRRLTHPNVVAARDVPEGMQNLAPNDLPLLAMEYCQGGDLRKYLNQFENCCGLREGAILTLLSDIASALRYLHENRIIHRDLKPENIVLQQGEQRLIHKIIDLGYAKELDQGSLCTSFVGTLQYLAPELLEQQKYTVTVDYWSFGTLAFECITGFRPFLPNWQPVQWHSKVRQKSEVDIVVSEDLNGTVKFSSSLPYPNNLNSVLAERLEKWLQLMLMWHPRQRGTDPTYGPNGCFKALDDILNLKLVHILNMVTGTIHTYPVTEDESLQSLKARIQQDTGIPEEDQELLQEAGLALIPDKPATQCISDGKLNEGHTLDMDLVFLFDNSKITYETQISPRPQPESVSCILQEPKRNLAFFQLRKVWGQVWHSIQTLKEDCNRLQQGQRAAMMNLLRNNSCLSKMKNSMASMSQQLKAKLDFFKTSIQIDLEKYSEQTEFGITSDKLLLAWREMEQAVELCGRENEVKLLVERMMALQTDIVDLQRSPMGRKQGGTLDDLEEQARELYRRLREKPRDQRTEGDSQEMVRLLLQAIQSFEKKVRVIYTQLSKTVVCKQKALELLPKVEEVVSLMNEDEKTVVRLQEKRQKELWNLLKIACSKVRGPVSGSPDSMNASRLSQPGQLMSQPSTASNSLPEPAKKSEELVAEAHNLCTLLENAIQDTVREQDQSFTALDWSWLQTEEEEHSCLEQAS
Particulars: at 0.1 µM.

Assay [9] has as its target T3, Inhibitor of nuclear factor kappa-B kinase subunit beta (Homo sapiens). The settings on record: at 1 µM.
For assay [10], the target named is T4, Inhibitor of nuclear factor kappa-B kinase subunit epsilon (Homo sapiens) (UniProt Q14164).
T4 sequence (whole entry): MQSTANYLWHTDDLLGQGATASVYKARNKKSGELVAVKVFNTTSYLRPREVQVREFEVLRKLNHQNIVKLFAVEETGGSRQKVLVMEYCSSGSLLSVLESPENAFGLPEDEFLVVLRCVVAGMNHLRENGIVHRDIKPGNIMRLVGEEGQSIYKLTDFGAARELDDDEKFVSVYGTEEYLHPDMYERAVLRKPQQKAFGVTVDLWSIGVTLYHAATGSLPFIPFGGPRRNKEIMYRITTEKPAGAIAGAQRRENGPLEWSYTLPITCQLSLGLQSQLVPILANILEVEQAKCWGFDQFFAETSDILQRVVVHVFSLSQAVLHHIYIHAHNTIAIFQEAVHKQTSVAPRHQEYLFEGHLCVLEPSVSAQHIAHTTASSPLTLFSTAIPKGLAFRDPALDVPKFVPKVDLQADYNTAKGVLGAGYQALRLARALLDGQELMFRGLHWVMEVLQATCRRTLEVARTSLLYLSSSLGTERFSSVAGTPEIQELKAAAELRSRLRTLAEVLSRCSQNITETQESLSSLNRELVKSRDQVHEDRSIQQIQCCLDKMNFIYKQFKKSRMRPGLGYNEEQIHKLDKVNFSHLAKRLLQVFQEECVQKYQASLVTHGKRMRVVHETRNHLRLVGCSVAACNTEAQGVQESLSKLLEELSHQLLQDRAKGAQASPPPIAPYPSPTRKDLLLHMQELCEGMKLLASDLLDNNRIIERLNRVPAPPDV
The settings on record: at 0.1 µM.

Assay [11] deals with T4, Inhibitor of nuclear factor kappa-B kinase subunit epsilon (Homo sapiens). Particulars: at 1 µM.
For assay [12], the target named is T5, Serine/threonine-protein kinase Nek1 (Homo sapiens) (UniProt Q96PY6).
T5 sequence (whole entry): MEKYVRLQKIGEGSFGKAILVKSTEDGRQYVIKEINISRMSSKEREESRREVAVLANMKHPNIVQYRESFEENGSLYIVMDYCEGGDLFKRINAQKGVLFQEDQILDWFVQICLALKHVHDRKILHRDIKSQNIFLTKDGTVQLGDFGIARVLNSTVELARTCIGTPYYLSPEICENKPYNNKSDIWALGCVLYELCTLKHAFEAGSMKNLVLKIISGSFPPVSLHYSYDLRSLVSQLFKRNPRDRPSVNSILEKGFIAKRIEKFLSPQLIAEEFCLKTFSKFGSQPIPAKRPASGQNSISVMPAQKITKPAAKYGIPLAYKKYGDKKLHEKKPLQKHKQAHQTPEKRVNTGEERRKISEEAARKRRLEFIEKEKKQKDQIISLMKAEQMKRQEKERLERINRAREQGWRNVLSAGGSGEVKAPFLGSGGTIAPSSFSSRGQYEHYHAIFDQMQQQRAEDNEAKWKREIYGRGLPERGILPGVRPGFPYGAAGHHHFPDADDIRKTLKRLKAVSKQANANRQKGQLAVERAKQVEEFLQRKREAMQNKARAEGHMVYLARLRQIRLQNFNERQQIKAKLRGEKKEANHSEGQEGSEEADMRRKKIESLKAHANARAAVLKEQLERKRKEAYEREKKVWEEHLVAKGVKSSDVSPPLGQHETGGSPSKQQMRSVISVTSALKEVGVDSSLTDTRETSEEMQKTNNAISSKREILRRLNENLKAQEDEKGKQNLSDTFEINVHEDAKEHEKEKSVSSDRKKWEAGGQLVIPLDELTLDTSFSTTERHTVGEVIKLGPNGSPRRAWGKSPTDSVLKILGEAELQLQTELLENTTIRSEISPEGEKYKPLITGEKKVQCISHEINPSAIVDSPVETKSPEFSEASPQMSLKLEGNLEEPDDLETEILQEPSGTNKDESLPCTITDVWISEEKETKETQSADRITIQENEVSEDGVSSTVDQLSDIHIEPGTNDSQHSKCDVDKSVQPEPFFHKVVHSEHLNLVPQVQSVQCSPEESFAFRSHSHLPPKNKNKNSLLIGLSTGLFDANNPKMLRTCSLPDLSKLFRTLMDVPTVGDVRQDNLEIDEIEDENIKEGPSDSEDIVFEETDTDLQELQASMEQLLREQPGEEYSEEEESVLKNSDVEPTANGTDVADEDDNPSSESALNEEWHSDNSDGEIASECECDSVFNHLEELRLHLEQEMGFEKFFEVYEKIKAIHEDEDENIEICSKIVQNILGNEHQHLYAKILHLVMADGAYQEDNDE
Particulars: at 0.1 µM.

For assay [13], the target named is T5, Serine/threonine-protein kinase Nek1 (Homo sapiens). The settings on record: at 1 µM.
Assay [14] deals with T6, Serine/threonine-protein kinase Nek2 (Homo sapiens) (UniProt P51955).
T6 sequence (whole entry): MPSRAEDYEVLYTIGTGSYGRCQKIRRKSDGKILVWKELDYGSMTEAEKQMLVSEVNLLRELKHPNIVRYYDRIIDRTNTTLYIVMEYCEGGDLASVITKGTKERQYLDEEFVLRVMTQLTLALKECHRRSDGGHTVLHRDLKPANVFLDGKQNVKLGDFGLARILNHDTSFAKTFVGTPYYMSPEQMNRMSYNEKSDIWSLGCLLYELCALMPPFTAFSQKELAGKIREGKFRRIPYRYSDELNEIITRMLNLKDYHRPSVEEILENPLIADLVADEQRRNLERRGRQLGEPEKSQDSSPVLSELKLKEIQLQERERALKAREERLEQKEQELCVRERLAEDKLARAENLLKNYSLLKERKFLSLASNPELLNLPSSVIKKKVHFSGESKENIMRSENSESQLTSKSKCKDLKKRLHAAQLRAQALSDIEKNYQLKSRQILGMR
The settings on record: at 0.1 µM.

Assay [15] addresses T6, Serine/threonine-protein kinase Nek2 (Homo sapiens). The settings on record: at 1 µM.
The target of assay [16] is Serine/threonine-protein kinase Nek6 (Homo sapiens) (UniProt Q9HC98). Particulars: at 0.1 µM.
Chain of Serine/threonine-protein kinase Nek6 (Homo sapiens) (Q9HC98 whole entry): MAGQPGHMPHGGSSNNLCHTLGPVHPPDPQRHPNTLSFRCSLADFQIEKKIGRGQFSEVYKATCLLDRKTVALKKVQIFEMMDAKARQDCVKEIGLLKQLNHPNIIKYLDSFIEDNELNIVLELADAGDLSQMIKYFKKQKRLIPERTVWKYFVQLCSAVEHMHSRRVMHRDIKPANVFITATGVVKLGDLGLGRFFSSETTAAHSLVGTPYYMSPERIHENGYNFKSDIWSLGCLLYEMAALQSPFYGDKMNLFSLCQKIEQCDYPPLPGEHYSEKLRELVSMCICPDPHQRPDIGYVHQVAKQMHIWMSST
Assay [17] shares this target. The settings on record: at 1 µM.
Assay [18] concerns the target Serine/threonine-protein kinase Nek7 (Homo sapiens) (UniProt Q8TDX7). The settings on record: at 0.1 µM.
Assay [19] shares this target. The settings on record: at 1 µM.
The target of assay [20] is T7, Serine/threonine-protein kinase Nek9 (Homo sapiens) (UniProt Q8TD19).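 Also: reported value is the mean percent inhibition of NEK9.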
T7 sequence (whole entry): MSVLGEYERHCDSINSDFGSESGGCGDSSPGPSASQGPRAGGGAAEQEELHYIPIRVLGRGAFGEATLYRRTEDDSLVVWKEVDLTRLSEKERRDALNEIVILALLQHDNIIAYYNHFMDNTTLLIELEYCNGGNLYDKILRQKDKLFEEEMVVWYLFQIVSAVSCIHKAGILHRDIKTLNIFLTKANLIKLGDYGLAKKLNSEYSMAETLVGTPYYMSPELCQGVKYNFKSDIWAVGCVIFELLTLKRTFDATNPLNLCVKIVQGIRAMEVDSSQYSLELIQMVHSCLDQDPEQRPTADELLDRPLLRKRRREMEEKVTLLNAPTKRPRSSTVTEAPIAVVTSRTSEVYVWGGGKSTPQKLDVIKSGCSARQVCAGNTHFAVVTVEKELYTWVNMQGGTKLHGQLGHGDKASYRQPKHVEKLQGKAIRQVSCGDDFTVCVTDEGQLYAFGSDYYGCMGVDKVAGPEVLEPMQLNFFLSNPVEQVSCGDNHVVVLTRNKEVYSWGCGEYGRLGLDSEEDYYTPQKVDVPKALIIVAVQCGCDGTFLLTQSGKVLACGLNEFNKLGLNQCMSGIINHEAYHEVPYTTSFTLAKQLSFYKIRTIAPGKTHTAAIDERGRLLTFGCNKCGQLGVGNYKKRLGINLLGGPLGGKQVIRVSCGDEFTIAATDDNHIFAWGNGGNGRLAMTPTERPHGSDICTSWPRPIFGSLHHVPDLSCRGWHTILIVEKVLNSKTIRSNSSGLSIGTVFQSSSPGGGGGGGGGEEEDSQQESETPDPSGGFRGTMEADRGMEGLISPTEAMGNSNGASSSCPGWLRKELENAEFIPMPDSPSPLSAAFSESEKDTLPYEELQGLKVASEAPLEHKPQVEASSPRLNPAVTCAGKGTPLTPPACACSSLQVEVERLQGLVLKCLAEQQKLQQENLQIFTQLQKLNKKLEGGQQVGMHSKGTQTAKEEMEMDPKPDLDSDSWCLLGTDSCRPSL
Particulars: at 0.1 µM.

Chain of Serine/threonine-protein kinase Nek7 (Homo sapiens) (Q8TDX7 whole entry, looked up): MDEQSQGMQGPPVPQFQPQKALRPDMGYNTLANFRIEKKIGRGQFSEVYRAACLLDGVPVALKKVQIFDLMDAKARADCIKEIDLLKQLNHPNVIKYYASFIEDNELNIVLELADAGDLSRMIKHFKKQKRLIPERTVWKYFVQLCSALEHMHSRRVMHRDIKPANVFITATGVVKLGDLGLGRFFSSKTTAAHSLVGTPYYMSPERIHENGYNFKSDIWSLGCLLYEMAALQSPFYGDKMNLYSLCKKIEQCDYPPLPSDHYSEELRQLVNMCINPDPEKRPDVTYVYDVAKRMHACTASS
Chain of Sphingosine kinase 1 (Homo sapiens) (Q9NYA1 whole entry): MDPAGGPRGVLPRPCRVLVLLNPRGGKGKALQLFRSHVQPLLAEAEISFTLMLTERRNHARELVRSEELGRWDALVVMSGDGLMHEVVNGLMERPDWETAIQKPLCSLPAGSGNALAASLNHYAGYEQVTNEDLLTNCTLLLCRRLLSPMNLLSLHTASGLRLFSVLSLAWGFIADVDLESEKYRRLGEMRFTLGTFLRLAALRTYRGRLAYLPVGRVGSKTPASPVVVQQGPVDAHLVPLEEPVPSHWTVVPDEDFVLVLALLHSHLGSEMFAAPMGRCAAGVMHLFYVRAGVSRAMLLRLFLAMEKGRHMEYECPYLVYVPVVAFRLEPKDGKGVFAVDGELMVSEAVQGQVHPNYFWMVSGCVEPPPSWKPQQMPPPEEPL

For `CCn1c(-c2nonc2N)nc2c(C#CC(C)(C)O)ncc(OCC3CCNCC3)c21`, the inhibition – broadly, the drop in the measured response relative to a control, in per cent – in assay [1] was 0.24%; in assay [2], 1.73%; in [3], -2.73%; in assay [4], 4.56%; in assay [5], 12.8%; in assay [6], 7.05%. Besides, the inhibition in assay [7] was 7.37%; in assay [8] it was 4.88%; in assay [9] it was 4.77%; in [10] it was 90.3%; in assay [11] it was 99.1%; in assay [12], 2.19%. For the same molecule, the inhibition in assay [13] is 3.24%; in assay [14] it was 3.86%; in [15] it was 3.71%; in assay [16], 3.46%; in assay [17] it was 4.94%; in assay [18], 3.99%. The results for the inhibition in [19] and in assay [20] were 3.34% and 5.3%, respectively.
